According to PubChem BioAssay:

Test: growth suppression of yeast trafficking mutant, preliminary HTS, modulators of trafficking downstream of Golgi apparatus project, 1536-format plate, OD 615 nm (AID 637)
Settings: yeast transport mutant growth, absorbance 615 nm, 18 h; stronger effect = higher value; in the data active means inhibition above about 30%; inactive means the rest

inhibition, inactive:
Nc1nc(N2CCCCC2)nc(N(c2ccccc2)c2ccccc2)n1 -2.33%, O=C1c2ccccc2C(Nc2cccnc2)N1Cc1ccccc1Cl (centres undefined) -3.5%, CCN1CCN(c2nc3c(c(=O)[nH]c(=O)n3C)n2CCSc2nc3ccccc3s2)CC1 4%, COc1cc(C(O)c2nc3ccccc3n2C)cc(OC)c1OC (centres undefined) -7.33%, CCOC(=O)N1CCC(Nc2nc3ccccc3n3cnnc23)CC1 3.17%, COc1ccc(C2C(C(C)=O)=C(C)N=c3s/c(=C/c4ccc5c(c4)OCO5)c(=O)n32)cc1 (centres undefined) -3.49%, CCOC(=O)C1=C(C)N(C)C(=O)NC1c1ccccc1OC (centres undefined) 2.46%, CCCCS(=O)(=O)NC1=NCN(CCOC(=O)c2ccccc2)CN1 2.58%, COc1ccc(-n2c(Cc3cccn3C)nnc2SCC(=O)Nc2cccc(Cl)c2)cc1 -2.67%, CCC1CCCCN1C(=O)CSc1nnc(-c2ccc(OC)cc2)o1 (centres undefined) -9.34%, COc1ccc(N(CC(=O)Nc2ccc3c(c2)OCO3)S(=O)(=O)c2c(C)nn(C)c2C)cc1 1%, CCOc1ccc(C2CC(c3ccccc3C)n3nc(N)nc3N2)cc1 (centres undefined) -3%, Cc1cc(N)n2nc(-c3ccccc3)cc2n1 -0.33%, CCCCCn1c(CCNC(=O)CCC)nc2ccccc21 1.17%, O=C(c1ccc2c(c1)OCCO2)N1CCCCC1 0.17%, O=C(NCCc1c[nH]c2ccccc12)c1cnc2n(c1=O)CCS2 1.8%, CCc1cc(=O)n2[nH]c(C)c(-c3ccccc3OC)c2n1 -6.83%, Cc1ccc(CSc2nc3c(c(=O)[nH]2)CCC3)cc1 2.67%, CN(CCNS(=O)(=O)c1ccc2c(c1)oc(=O)n2C)Cc1ccccc1 -2.33%, COc1ccc(-c2nnc(SCC(=O)NC(C)c3ccccc3)o2)cc1 (centres undefined) 2.33%, CCOc1ccc(Cn2nnc(C(=O)Nc3cc(C)cc(C)c3)c2N)cc1 -3.28%, CCCCCn1c(CN2CCN(C(=O)c3ccco3)CC2)nc2c1c(=O)n(C)c(=O)n2C -5.83%, CCN1CCN(Cc2ccc(NC(=O)Nc3ccccc3)cc2)CC1 0.33%, CCCN(CCC)C(=O)c1c(C)[nH]c(C(=O)OCC)c1C -2.33%, COc1cccc(C2CC(c3c(Cl)cccc3Cl)n3nc(N)nc3N2)c1 (centres undefined) -0.98%, Cc1c(C(=O)OCc2ccccc2)[nH]c2c1C(=O)CC(c1ccco1)C2 (centres undefined) -0.5%, Cn1c(=O)c2c(nc(SCCOc3ccc4ccc(=O)oc4c3)n2C)n(C)c1=O -1.97%, COc1ccc(NC(=O)CN(c2cc(C)cc(C)c2)S(=O)(=O)c2c(C)noc2C)cc1OC -1.67%, CCOc1ccc(N2CC(C(=O)Nc3ccccc3OC)CC2=O)cc1 (centres undefined) -3%, CC(C)CNc1oc(-c2ccc(F)cc2)nc1C#N -4.1%, O=C(Nc1nnc(N2CCCCCC2)s1)c1cc(-c2ccc(Br)cc2)on1 3.67%, Cc1ccc(N=Cc2ccc[nH]2)c(O)c1 0.5%, CCCOC(=O)c1[nH]c2c(c1C)C(=O)CC(c1cc(OC)c(OC)c(OC)c1)C2 (centres undefined) -4%, C=CCSc1nc2sc(C)c(C)c2c(=O)[nH]1 -10.3%, O=C(c1ccc(Br)cc1)N1CCN(S(=O)(=O)c2ccccc2)CC1 2.33%, CN(C(=O)c1ccco1)c1nnc(C23CC4CC(CC(C4)C2)C3)s1 -0.83%, COc1ccc(-c2nc3c(n2O)CCC/C3=N\O)cc1 0.33%, CC1CCC(NC(=O)C2(C)CCC(=O)N2Cc2cccnc2)CC1 (centres undefined) -5.17%, Cc1cnc(NC(=O)CSc2nnc(COc3c(C)cccc3C)o2)s1 4.83%
